From article PMC10668032, “Altered binding affinity of SIX1-Q177R correlates with enhanced WNT5A and WNT pathway effector expression in Wilms tumor”
The full ranking holds about 33,000 sequences; the median of “e-score” is about -0.053, and the highest 2% start at about 0.38. What follows is part of a selection rich in the highest values, with near analogues and random picks from the rest.

What follows are sequences tested against T1, SIX1 homeodomain (reference allele) (human, UniProt Q15475 108-198) (assay: universal protein binding microarray; Universal all-10-mer PBM (8x60K, AMADID 030236), 300 nM GST-tagged protein, Alexa Fluor 488 anti-GST; buffer, salt, pH and temperature not stated (as in Berger); high values mean tight binding). Details: protein: ivt; tags: N-terminal GST; dsDNA, one strand shown.
T1 sequence: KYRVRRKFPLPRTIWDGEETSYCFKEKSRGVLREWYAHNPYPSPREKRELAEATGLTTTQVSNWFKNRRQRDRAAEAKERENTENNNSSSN
Method in brief: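 Homeodomains fused to GST were made by in vitro transcription/translation and measured by anti-GST western blot with a recombinant GST standard curve. At 300 nM final concentration, they were applied in duplicate to universal 'all 10-mer' protein binding microarrays (8×60K format).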

Row | Sequence | binding signal [E-score]
1 | CAGATCGC | 0.284 ± 0.0237
2 | CGGGTATC | 0.487 ± 0.00716
3 | CGAGATGA | 0.187 ± 0.0163
4 | AGGATCTC | 0.292 ± 0.0258
5 | CGAGATCC | 0.325 ± 0.0133
6 | CTATCTAC | 0.24 ± 0.0207
7 | ATACCATG | 0.362 ± 0.0283
8 | CGCGATAC | 0.458 ± 0.000728
9 | CATATCCC | 0.352 ± 0.0303
10 | ATATAGCA | 0.248 ± 0.0375
11 | CCGGTATA | 0.343 ± 0.0129
12 | CGGTGTAA | 0.257 ± 0.00735
13 | AGTATAAG | 0.161 ± 0.0893
14 | ATACGATA | 0.419 ± 0.0297
15 | GATGAGCC | 0.249 ± 0.0159
16 | AAGATACG | 0.322 ± 0.0506
17 | AGAGATCG | 0.25548 ± 0.000134
18 | CTGCTATA | 0.194 ± 0.0359
19 | AACCGGAT | 0.316 ± 0.00955
20 | CGCGTATA | 0.232 ± 0.0592
21 | ACACCAAC | 0.224 ± 0.00659
22 | GTGATCAC | 0.306 ± 0.0127

Row | Sequence | binding signal [E-score]
23 | ATTTATCC | 0.198 ± 0.0661
24 | ATAGGGTG | 0.161 ± 0.00687
25 | AGATCGAT | 0.345 ± 0.0116
26 | GGAGATCA | 0.386 ± 0.0139
27 | CATAGATA | 0.259 ± 0.0781
28 | ATAGGCGG | 0.1969 ± 0.00138
29 | GAGTTATC | 0.248 ± 0.0177
30 | ATCATTCC | 0.291 ± 0.0446
31 | GAAGGATA | 0.268 ± 0.0478
32 | AGCGATCA | 0.206 ± 0.0525
33 | GATCCGCC | 0.427 ± 0.0138
34 | CGTACACC | 0.205 ± 0.0267
35 | AGAAGATC | 0.231 ± 0.077
36 | ATACACGC | 0.328 ± 0.00888
37 | CGTATATC | 0.336 ± 0.0303
38 | TGGATCCA | 0.295 ± 0.0443
39 | ATATCCAC | 0.395 ± 0.0197
40 | GAAGACAC | 0.21 ± 0.0292
41 | ATATAGTA | 0.304 ± 0.0257
42 | ATACATTC | 0.188 ± 0.0482
43 | ACACCCCA | 0.365 ± 0.0445
44 | GGTGTCAC | 0.476 ± 0.0116

Row | Sequence | binding signal [E-score]
45 | ACTAGTAT | 0.249 ± 0.0623
46 | GGTATCAC | 0.497
47 | CCGGGTAG | 0.162 ± 0.0432
48 | CTAGTATC | 0.388 ± 0.0365
49 | CTGAGATA | 0.248 ± 0.0841
50 | ACCGCGAT | 0.323 ± 0.00333
51 | CCGCTATA | 0.176 ± 0.0395
52 | ACCATATC | 0.418 ± 0.00875
53 | TATATAAA | 0.197 ± 0.00308
54 | GCGTATCA | 0.481 ± 0.00534
55 | ATATAAGG | 0.189 ± 0.0368
56 | CGATCCAG | 0.212 ± 0.123
57 | CCCCGCGA | 0.229 ± 0.018
58 | AGATTAAT | 0.2 ± 0.0731
59 | ACTATCCC | 0.294 ± 0.0143
60 | CGAGTATA | 0.29 ± 0.0819
61 | CGGGATCA | 0.417 ± 0.0124
62 | CATATTAA | 0.175 ± 0.121
63 | TATCTGAA | 0.153 ± 0.0196
64 | ATATGAGC | 0.208 ± 0.0956
65 | CCTTGATC | 0.243 ± 0.0361
66 | TAACACCA | 0.299 ± 0.0116

Row | Sequence | binding signal [E-score]
67 | AATCCGGT | 0.252 ± 0.0106
68 | AGATCAGC | 0.273 ± 0.00331
69 | GACAGATC | 0.286 ± 0.0143
70 | TGATACAA | 0.337 ± 0.0251
71 | ATCAGTAC | 0.2244 ± 0.00203
72 | GGATCCAC | 0.317 ± 0.0719
73 | GTACGATA | 0.338 ± 0.0355
74 | CAGATCCC | 0.295 ± 0.0571
75 | ACGTATTG | 0.211 ± 0.0377
76 | ACACCACG | 0.263 ± 0.0526
77 | GCAGATAC | 0.3749 ± 0.000573
78 | GATACCCA | 0.4758 ± 0.00303
79 | ATATCCAA | 0.358 ± 0.01
80 | ATACACTG | 0.338 ± 0.00871
81 | TAAACTGA | 0.158 ± 0.0427
82 | GGCTATCA | 0.392 ± 0.0544
83 | CAATATCA | 0.306 ± 0.111
84 | ATACACAA | 0.232 ± 0.0214
85 | CTCGATCC | 0.325 ± 0.0557
86 | ATCGTGCA | 0.16 ± 0.0147
87 | ACATATCG | 0.389 ± 0.0479
